Results reported in PubChem BioAssay AID1478 (National Center for Advancing Translational Sciences (NCATS), 2009).
Out of some 200,000 compounds screened, about 860 (0.43%) were called active. The entries come from a sample that favours actives as a whole. Values without a mark were called inactive. The call rests on the fitted dose curve; in most records, active means well fitted inhibition curve with a large enough effect; inconclusive means small, poorly fitted or top-dose-only effect; inactive means flat fitted curve, though single readings scatter.

molecular target: Cruzipain (Trypanosoma cruzi) (UniProt P25779); test: qHTS Assay for Promiscuous and Specific Inhibitors of Cruzain (with detergent); details: purified cruzain, Z-FR-AMC fluorescence, 0.01% Triton; further: nearly all actives have a fitted effect of over 40% in size
Procedure: Cruzain (3.4.22.51) is a cysteine protease from the tropical parasite Trypanosoma cruzi. Dual qHTS experiment was performed against the NCGC compound collection in order to 1) identify novel inhibitors of the enzyme and 2) profile the compound collection for promiscuous inhibitors operating via colloidal aggregation (by performing detergent-free and detergent-containing comparison screens). Cruzain was assayed by the use of fluorogenic coumarin-based substrate Z-FR-AMC: proteolytic cleavage releases AMC, whose fluorescence is measured at 360 nm excitation and 450 nm emission. Purified cruzain was supplied by the labs of Prof. James McKerrow and Brian Shoichet, UC San Francisco.
This assay had 0.01% Triton X-100 concentration. See also releated assay "qHTS Assay for Promiscuous and Specific Inhibitors of Cruzain (without detergent)" with 0.00005% Triton X-100.
See following references for additional details:
Assay Provider: Shoichet, Brian; University of California, San Fancisco
Screening Center PI: Austin, C.P.
Screening Center: NIH Chemical Genomics Center [NCGC]
Buffer: 100 mM Sodium Acetate, pH 5.5, 5 mM DTT, Triton X-100 concentration: 0.01%.
Buffer in columns 3 and 4 as negative control (no enzyme).
Substrate solution: 2 uM final concentration of Z-FR-AMC (catalog number I-1160, Bachem) dispensed throughout the plate.
Enzyme: 1.5 nM Cruzain final concentration in columns 1, 2, 5-48. Column 1 is neutral (100% activity). Column 2 contained titration of covalent inhibitor K11777, starting concentration 1 mM, then 1:2 dilution in duplicate).
Three uL of enzyme or buffer were dispensed to 1536-well Greiner black solid bottom plates. Compounds and controls (23 nL) were transferred via Kalypsys PinTool. The plates were incubated for 15 min at room temperature, and then 1 uL of substrate solution was added to start the reaction. The plates were immediately transferred to and read 4 times every 30 seconds for 2 min on ViewLux High-throughput CCD imager (Perkin-Elmer) using 360 nm excitation and 450 nm emission fluorescence protocol. The fluorescence intensity difference between the third and the first time points (time lapse of 60 seconds) was used to compute reaction progress.
Potency means the concentration at half of the fitted maximal effect.

Cruzipain (Trypanosoma cruzi), sequence (P25779 123-467 limits assumed): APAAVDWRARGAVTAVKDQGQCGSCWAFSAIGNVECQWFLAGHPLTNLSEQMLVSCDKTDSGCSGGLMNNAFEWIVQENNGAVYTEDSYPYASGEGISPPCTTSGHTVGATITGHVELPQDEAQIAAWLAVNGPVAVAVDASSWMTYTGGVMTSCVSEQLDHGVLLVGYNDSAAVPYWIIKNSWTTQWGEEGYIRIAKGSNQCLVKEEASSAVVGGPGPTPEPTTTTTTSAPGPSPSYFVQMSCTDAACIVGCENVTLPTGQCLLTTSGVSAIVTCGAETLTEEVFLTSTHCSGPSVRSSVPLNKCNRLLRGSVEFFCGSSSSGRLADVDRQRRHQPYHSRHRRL

For `CCCCCn1c(CCNC(=O)c2ccc(F)cc2)nc2ccccc21`, the Potency was 4.47 µM (active).
`Cc1cccc(C(=O)NCCc2nc3ccccc3n2Cc2ccccc2Cl)c1` was tested, and the Potency was 8.91 µM (active).
In the case of `CCc1ccc(-c2cc(C(=O)NCc3ccco3)c3ccccc3n2)s1`, the Potency is reported as 22.4 µM (active).
In the case of `C=CC(=O)c1ccc2ccccc2c1`, the Potency is reported as 3.98 µM (active).
In the case of `CCN1CCCC1CNc1ncnc2c1[nH]c1ccc(F)cc12` (stereo not given), the Potency is reported as 25.1 µM (active).
For `Cc1ccc(-c2c3c(=O)n(C)c(=O)n(C)c3cn2-n2cnnc2)cc1`, the Potency was 10 µM (active).
`CCOc1ccccc1NC(=O)CSc1ncc(S(=O)(=O)c2ccc(C(C)(C)C)cc2)c(=O)[nH]1` was tested, and the Potency was 28.2 µM (active).

Compared with `CCC(=O)NCCc1nc2ccccc2n1CC`, `CCCCCn1c(CCCNC(=O)c2ccccc2OC)nc2ccccc21` is lower in max response, negative = inhibition: 4.89% for the first, -1.13% for the second.

Going from `Cc1ccc(C)c(Cn2c(CCCNC(=O)C3CCCCC3)nc3ccccc32)c1` to `O=C(Nc1cc(C(F)(F)F)ccc1Cl)c1nc2ccccc2nc1N1CCCCC1`, the max response, negative = inhibition rises from -3.31% to 2.61%.

First: COc1ccc(Cn2c(C(=O)O)c(CNCc3cccc(OC)c3)c3ccc(C)cc32)cc1
Second: COc1ccc(Cc2nc3ccc(C(=O)NCc4ccc(OC)cc4OC)cc3o2)cc1
The max response, negative = inhibition of the first is lower: -10.4% for the first, -5.34% for the second.

Compared with `CCCCCn1c(=O)[nH]c2cc(C(=O)Nc3ccc(F)cc3)ccc2c1=O`, `Cc1cc(=O)c2cc(C(=O)Nc3cccc(C)c3C)ccc2[nH]1` is lower in max response, negative = inhibition: -0.504% for the first, -3.15% for the second.

Compared with `COc1ccccc1NC(=O)C(=O)c1cc(C)n(-c2ccccc2F)c1C`, `Cc1cccc(NC(=O)CSc2ncc(-c3ccccc3)[nH]2)c1C` is lower in max response, negative = inhibition: -2.07% for the first, -4.22% for the second.

Compared with `O=C(CC1N=C2c3ccccc3N=C(SCc3ccc(F)cc3)N2C1=O)NCc1cccs1` (stereo not given), `OCc1cnc(SCc2ccc(F)cc2)n1Cc1ccc(F)cc1` is higher in max response, negative = inhibition: -4.42% for the first, -1.84% for the second.

Going from `COc1cc(OC)c(NC(=O)c2cnc(N3CCCC3)nc2C)cc1Cl` to `CCOC(=O)c1cccc(NC(=O)c2cc(CN3CCCC3)on2)c1`, the max response, negative = inhibition rises from -6.84% to -1.68%.

Compared with `Cc1ccc(CNS(=O)(=O)c2ccc(C(=O)N(C)C)s2)cc1`, `CCOc1cccc(C(=O)Nc2nnc(S(=O)(=O)N(C)c3ccc(C)cc3)s2)c1` is lower in max response, negative = inhibition: -0.386% for the first, -2.64% for the second.

First: CCc1ccccc1NC(=O)Cc1ccc(NC(=O)N2CCCCc3ccccc32)cc1
Second: COC(=O)c1ccc(Cn2c(SCC(=O)N(C)c3ccccc3)nc3ccccc32)cc1
The max response, negative = inhibition of the first is higher: -5.61% for the first, -5.82% for the second.

First: CC(=O)N1CCCc2cc(S(=O)(=O)N3CCC(C(=O)NC4CCCCC4)CC3)ccc21
Second: CCOc1ccc(CNC(=O)c2cc(=O)[nH]c3ccc(S(=O)(=O)N4CCCCC4)cc23)cc1
The max response, negative = inhibition of the first is lower: -0.0735% for the first, 0.425% for the second.

Compared with `O=C(NCc1ccco1)c1cc(-c2cccnc2)nc2ccc(Cl)cc12`, `CCOc1ccc(CNC(=O)c2cc(-c3ccc(Cl)s3)nc3ccccc23)cc1` is higher in max response, negative = inhibition: -13.8% for the first, -0.709% for the second.

Going from `Cc1ccc2nc(/C(C#N)=C/c3ccc(-c4ccc(C(=O)OC(C)C)cc4)o3)[nH]c2c1` to `Cc1ccc(-c2c3c(=O)n(C)c(=O)n(C)c3cn2-c2ccccc2O)cc1`, the max response, negative = inhibition rises from -3.11% to 0.548%.

First: Fc1ccc(-c2nc(Nc3cccc(Cl)c3)nc3c2COc2ccccc2-3)cc1
Second: CC(=O)c1ccc2c(ccc3ccccc32)c1
The max response, negative = inhibition of the first is higher: -3.92% for the first, -9.87% for the second.

First: Cc1ccc(-n2ncc3c(NCCCn4ccnc4)ncnc32)cc1Cl
Second: CCN(c1ncnc2c1cnn2-c1ccc(C)cc1)C1CCCCC1
The max response, negative = inhibition of the first is lower: -0.0419% for the first, 1.62% for the second.

First: CC(=O)CCC(=O)c1ccc2ccccc2c1
Second: Cc1ccccc1CNC(=O)C(=O)NCC(c1cccs1)S(=O)(=O)c1cccs1 (stereo not given)
The max response, negative = inhibition of the first is lower: -3% for the first, -2.25% for the second.

Compared with `Fc1ccc2[nH]c3c(N4CCSCC4)ncnc3c2c1`, `CCCn1c(-c2ccc(F)cc2)nc2c(NCC3CCCN3CC)nc(C)nc21` (stereo not given) is higher in max response, negative = inhibition: -6.83% for the first, -1.1% for the second.

First: Cc1cc2c(cc3c(SCc4cccc(Cl)c4)nnc(C)n32)o1
Second: COc1ccc(-c2c3c(=O)n(C)c(=O)n(C)c3cn2-c2cccc(OC)c2)cc1
The max response, negative = inhibition of the first is lower: -4.57% for the first, -3.29% for the second.

Compared with `COc1ccc(OC)c(CNC(=O)Cn2nc(C)c3c(C)n(-c4ccccc4)nc3c2=O)c1`, `CCOc1ccc(N2CC(C)Cn3c2nc2c3c(=O)n(Cc3c(F)cccc3Cl)c(=O)n2C)cc1` (stereo not given) is lower in max response, negative = inhibition: -2.6% for the first, -3.27% for the second.

Going from `CCOc1ccccc1NC(=O)CCn1cnnn1` to `O=C(CSc1ncc(S(=O)(=O)c2ccc(Br)cc2)c(=O)[nH]1)Nc1ccc2c(c1)OCCO2`, the max response, negative = inhibition falls from 2.1% to -23.7%.
